Assay results published in PubChem BioAssay (EPA / NIEHS).
Records with an inconclusive call do not appear. Calls of active or inactive are those of the source. How the source made its calls: active means hit-call score of the fitted dose curve at least 0.9, where 1 is the maximum; inconclusive means response in the unintended direction; inactive means score below 0.9.

Assay: ACEA_ER_AUC_viability: ACEA Biosciences xCELLigence Real-Time Cell Analysis on Estrogen Receptor Agonism for Viability (AID 2283782);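 further: continuous compound exposure with impedance area under curve over 80 h; hit means loss of impedance signal meaning reduced cell growth or viability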
Procedure, shortened: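 T-47D human breast cells in phenol red-free RPMI1640 with 10% charcoal-stripped FBS were dosed with an 8-point 1:4 dilution series from 100 uM top final concentration, in duplicate. Impedance-based growth was followed for 80 h; AUC analysed versus DMSO.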

Row | SMILES | AC50 | outcome
1 | C=C(C)[C@@H]1CCC2=CCC[C@@H](C)[C@]2(C)C1 | 77.6 µM (active) | 
2 | CCCC(=O)OCc1ccccc1 |  | inactive
3 | Nc1cccc(C(F)(F)F)c1 |  | inactive
4 | C[Si](C)(CCCN)O[Si](C)(C)CCCN | 55.9 µM (active) | 
5 | CO[Si](CCC1CCC2OC2C1)(OC)OC (stereo not given) | 37.7 µM (active) | 
6 | CC(C)=CCC/C(C)=C\C#N |  | inactive
7 | O=C1C=CC(=O)O1 |  | inactive
8 | O=C1CCCN1CCO |  | inactive
9 | CCC(C)(C)C1CCCCC1OC(C)=O (stereo not given) |  | inactive
10 | Cc1cccc(C(=O)O)c1 |  | inactive
11 | C=CC(C)(CCC=C(C)C)OC(=O)C(C)C (stereo not given) |  | inactive
12 | CCc1c(C(=O)O)c(=O)cnn1-c1ccc(Cl)cc1 | 31.4 µM (active) | 
13 | C/C=C\C/C=C/CCCCCCCCOC(C)=O | 82.3 µM (active) | 
14 | C=C(C)C(=O)OCC(C)C |  | inactive
15 | COCCOCCOCCOCCOC |  | inactive
16 | CCCCCCCCc1ccc(Nc2ccc(CCCCCCCC)cc2)cc1 |  | inactive
17 | CCOC(=O)[C@H](C)O |  | inactive
18 | O=C(OCC1CCC2OC2C1)C1CCC2OC2C1 (stereo not given) |  | inactive

Row | SMILES | AC50 | outcome
19 | C=CC(C)(CCC=C(C)C)OC(=O)CC(C)C (stereo not given) |  | inactive
20 | CCCCCCCCCCCCCCCC(=O)OCC |  | inactive
21 | CCCCCCCCC(=O)OCC | 50 µM (active) | 
22 | NC(=O)NNC(N)=O |  | inactive
23 | CCc1nccnc1C |  | inactive
24 | O=C1CCCCCCCCCCCCCCCO1 |  | inactive
25 | O=C1C(N(CO)C(=O)NCO)N(CO)C(=O)N1CO (stereo not given) |  | inactive
26 | OCCc1ccncc1 |  | inactive
27 | C=CC(=O)NC(C)(C)CS(=O)(=O)O | 11.2 µM (active) | 
28 | C=C[C@](C)(O)CC[C@@H]1[C@@]2(C)CCCC(C)(C)[C@@H]2CC[C@@]1(C)O | 37.6 µM (active) | 
29 | CCC(C)C=O (stereo not given) | 39.7 µM (active) | 
30 | CC1(C)S[C@@H]2[C@H](NC(=O)COc3ccccc3)C(=O)N2[C@H]1C(=O)O |  | inactive
31 | C1CN(SSN2CCOCC2)CCO1 | 82.4 µM (active) | 
32 | O=C1CCC(=O)N1Cl |  | inactive
33 | c1ccc(-c2ccccn2)nc1 | 34.1 µM (active) | 
34 | CC/C=C\CCOC(=O)CCCCC |  | inactive
35 | CC(=O)OCC(C)OC(C)=O (stereo not given) |  | inactive
